The results in this text go back to PubChem BioAssay (NCI).

Common to all, as to test: NCI-60 one-dose screen, 48 h (100 = growth as untreated, 0 = no growth, -100 = all killed)
One assay concerns SR leukemia. The settings on record: 10 µM unless noted.
In the next assay the test system is RPMI-8226 leukemia. The settings on record: 10 µM unless noted.
The subject of a further assay is OVCAR-8 ovarian. The settings on record: 10 µM unless noted.
The test system of a further assay is OVCAR-5 ovarian. The settings on record: 10 µM unless noted.
A further assay concerns OVCAR-4 ovarian. The following applies: 10 µM unless noted.
For the next assay, the system named is SK-OV-3 ovarian. The settings on record: 10 µM unless noted.
The next assay relates to IGROV1 ovarian. The settings on record: 10 µM unless noted.
A further assay has as its system OVCAR-3 ovarian. The following applies: 10 µM unless noted.
Another assay relates to HS 578T breast. The settings on record: 10 µM.
The next assay deals with NCI/ADR-RES ovarian. The settings on record: 10 µM unless noted.
In the next assay the test system is T-47D breast. The following applies: 10 µM unless noted.
Another assay has as its system BT-549 breast. The following applies: 10 µM unless noted.
The test system of another assay is MDA-MB-435 melanoma. The settings on record: 10 µM unless noted.
In a further assay the test system is SW-620 colon. The settings on record: 10 µM unless noted.
In a further assay the test system is MCF7 breast. The following applies: 10 µM unless noted.
The next assay concerns HCT-116 colon. The settings on record: 10 µM unless noted.
Another assay relates to HCC-2998 colon. The following applies: 10 µM unless noted.
The subject of another assay is KM12 colon. The following applies: 10 µM unless noted.

The panel holds about 83,000 compounds, 20% with a hit somewhere; the sample as a whole holds those more often.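 Negative percent growth values reflect cell death: -40 means 40% of the cells present at the start died, and -100 means all died.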 Values without a mark were called inactive. Activity calls are given as the source filed them. How the source made its calls: active means growth percent below 10; inactive means the rest.

For the compound `CCN(CC)CCCC(C)Nc1cnc(C(=O)Nc2cccc3ccc(OC)nc23)cn1` (configuration not stated), the growth in the assay with SR leukemia is -5.71% (active); with RPMI-8226 leukemia, 23.8%; with OVCAR-8 ovarian it was 68.2%; with OVCAR-5 ovarian, 91.3%; with OVCAR-4 ovarian, 98.1%; in the assay with SK-OV-3 ovarian it was 87%. For the same compound, the growth in the assay on IGROV1 ovarian is 78.3%; in the assay on OVCAR-3 ovarian, -30.7% (active); with HS 578T breast it was 69.5%; in the assay with NCI/ADR-RES ovarian, 76.1%; in the assay with T-47D breast, 83.9%; in the assay with BT-549 breast it was 83.2%. The growth in the assay on MDA-MB-435 melanoma is -58.2% (active); in the assay with SW-620 colon, 2.12% (active); in the assay on MCF7 breast, 20.1%; in the assay with HCT-116 colon, -36% (active); in the assay on HCC-2998 colon, 90.9%; in the assay on KM12 colon, 36.3%.
Turning to `Cc1ccc(-c2nc3ccccc3c(=O)n2/N=C/c2cccc3ccccc23)cc1`, the growth in the assay with SR leukemia was 49.8%; in the assay with RPMI-8226 leukemia, 73.6%; in the assay with OVCAR-8 ovarian, 84.2%; in the assay on OVCAR-5 ovarian, 102%; in the assay on OVCAR-4 ovarian it was 76.2%; with SK-OV-3 ovarian it was 76.4%. In addition, the growth was 50.1% in the assay on IGROV1 ovarian; 71.6% in the assay with OVCAR-3 ovarian; 100% in the assay on HS 578T breast; 78.6% with NCI/ADR-RES ovarian; 42.6% in the assay with T-47D breast; 80.1% with BT-549 breast. Besides, the growth was 69.2% with MDA-MB-435 melanoma; 93.9% with SW-620 colon; 62.9% with MCF7 breast; 71.5% in the assay on HCT-116 colon; 80.5% in the assay with HCC-2998 colon; 69.1% with KM12 colon.
Regarding `COc1cc2nccc(Oc3ccc(NC(=O)C4(C(=O)Nc5c(F)cc(F)cc5F)CC4)cc3)c2cc1Oc1ccc(N)cn1`, the growth with SR leukemia was 58.5%; in the assay with RPMI-8226 leukemia, 50.1%; with OVCAR-8 ovarian it was 69.7%; in the assay with OVCAR-5 ovarian, 70%; with OVCAR-4 ovarian, 28.4%; with SK-OV-3 ovarian it was 81.3%. The growth in the assay with IGROV1 ovarian was 28.1%; with OVCAR-3 ovarian, 75.3%; with HS 578T breast, 25.8%; in the assay with NCI/ADR-RES ovarian, 82.3%; in the assay with T-47D breast it was 29%; in the assay with BT-549 breast, 74.2%. Moreover, the growth was 3.8% (active) with MDA-MB-435 melanoma; 40.3% with SW-620 colon; 31.7% with MCF7 breast; 56.6% in the assay with HCT-116 colon; 81.5% in the assay with HCC-2998 colon; 15.5% in the assay with KM12 colon.
Take `O=C(Nc1ccc2[nH]c3ccccc3c2c1)c1ccccc1Cl`: the growth with SR leukemia is 17.6%; in the assay with RPMI-8226 leukemia, 67.5%; in the assay on OVCAR-8 ovarian, 72.4%; with OVCAR-5 ovarian, 82.4%; in the assay on OVCAR-4 ovarian, 101%; in the assay with SK-OV-3 ovarian, 50.5%. The growth in the assay with IGROV1 ovarian is 50.1%; in the assay with OVCAR-3 ovarian, 50.9%; in the assay on HS 578T breast, 70.6%; in the assay with NCI/ADR-RES ovarian, 18.8%; in the assay on T-47D breast, 43.7%; in the assay with BT-549 breast, 61.2%. For the same compound, the growth was -53.1% (active) with MDA-MB-435 melanoma; 28.2% in the assay with SW-620 colon; 21.8% in the assay on MCF7 breast; 25.4% with HCT-116 colon; 64.3% in the assay with HCC-2998 colon; 24.4% in the assay on KM12 colon.
As to `Cc1ccc2oc(=O)cc(-c3nc4ccc([N+](=O)[O-])cc4[nH]3)c2c1`, the growth with SR leukemia was 83%; in the assay on RPMI-8226 leukemia, 30.9%; with OVCAR-8 ovarian, 55.6%; in the assay on OVCAR-5 ovarian it was 98.3%; with OVCAR-4 ovarian, 31.3%; in the assay on SK-OV-3 ovarian it was 79.4%. Further, the growth in the assay on IGROV1 ovarian is 70.6%; with OVCAR-3 ovarian it was 43.5%; in the assay with HS 578T breast it was 63.9%; in the assay with NCI/ADR-RES ovarian, 20.9%; in the assay with T-47D breast, 25.4%; in the assay with BT-549 breast, 42.4%. Also, the growth is 64.6% in the assay on MDA-MB-435 melanoma; 78.1% in the assay on SW-620 colon; 57.2% in the assay with MCF7 breast; 8.52% (active) in the assay on HCT-116 colon; 67.2% with HCC-2998 colon; 59.7% in the assay on KM12 colon.
Take `COc1cc(CN2CCO[C@H](COc3cccc(F)c3)C2)ccc1Cl`: the growth with SR leukemia is 50.8%; in the assay on RPMI-8226 leukemia it was 30.4%; with OVCAR-8 ovarian, 22.2%; in the assay on OVCAR-5 ovarian, 47.8%; with OVCAR-4 ovarian, 9.51% (active); in the assay on SK-OV-3 ovarian it was 34.5%. The growth in the assay on IGROV1 ovarian is 67.3%; with OVCAR-3 ovarian, 49.4%; in the assay on HS 578T breast it was 51.7%; in the assay with NCI/ADR-RES ovarian, 26%; in the assay on T-47D breast, 28.2%; with BT-549 breast, 50.2%. For the same compound, the growth in the assay on MDA-MB-435 melanoma was 29.2%; with SW-620 colon it was 47.4%; in the assay with MCF7 breast it was 26.7%; in the assay with HCT-116 colon it was 27.1%; in the assay with HCC-2998 colon, 49.3%; in the assay on KM12 colon, 69%.
On to `COc1cc2c(cc1C)NC(=O)/C2=C\c1c[nH]c2ccccc12`, for which the growth with SR leukemia is 46.4%; in the assay with RPMI-8226 leukemia, 59.7%; in the assay on OVCAR-8 ovarian, 69.3%; in the assay on OVCAR-5 ovarian, 75.3%; in the assay with OVCAR-4 ovarian, 64.8%; with SK-OV-3 ovarian, 97.4%. Also, the growth is -6.11% (active) in the assay with IGROV1 ovarian; 65.9% in the assay with OVCAR-3 ovarian; 75.2% in the assay on HS 578T breast; 77% in the assay with NCI/ADR-RES ovarian; 65.8% in the assay on T-47D breast; 94.6% in the assay on BT-549 breast. For the same compound, the growth was 68.8% in the assay on MDA-MB-435 melanoma; 101% in the assay with SW-620 colon; 59.2% in the assay on MCF7 breast; 78.5% in the assay with HCT-116 colon; 109% with HCC-2998 colon; 24.3% in the assay on KM12 colon.
With `O=C(OCc1ccc2c(Br)cc(Br)c(O)c2n1)c1cc2ccccc2[nH]1`, the growth in the assay with SR leukemia was 3.2% (active); in the assay on RPMI-8226 leukemia, -25.2% (active); in the assay with OVCAR-8 ovarian it was -23.7% (active); in the assay with OVCAR-5 ovarian it was -85.4% (active); in the assay with OVCAR-4 ovarian, -21.2% (active); with SK-OV-3 ovarian, 68.8%. Further, the growth is -91.5% (active) with IGROV1 ovarian; -80.8% (active) in the assay with OVCAR-3 ovarian; -4.51% (active) in the assay with HS 578T breast; -55.2% (active) in the assay on NCI/ADR-RES ovarian; -69.5% (active) in the assay with T-47D breast; -84.3% (active) with BT-549 breast. Moreover, the growth with MDA-MB-435 melanoma was -80.6% (active); in the assay on SW-620 colon, -69.2% (active); with MCF7 breast it was -35.5% (active); with HCT-116 colon, -72.9% (active); in the assay with HCC-2998 colon it was -77.7% (active); in the assay on KM12 colon it was -19% (active).
As for `COc1cc(OC)cc(-c2n/c(=C\c3c(O)[nH]c4ccc(Cl)cc34)cc3c2=Nc2ccccc2-3)c1`, the growth in the assay on SR leukemia was 23.5%; in the assay with RPMI-8226 leukemia, 71.2%; with OVCAR-8 ovarian, 54.5%; in the assay on OVCAR-5 ovarian it was 114%; in the assay on OVCAR-4 ovarian, 16.1%; with SK-OV-3 ovarian, 114%. Besides, the growth in the assay on IGROV1 ovarian is -21.3% (active); with OVCAR-3 ovarian it was 69.7%; in the assay on HS 578T breast, 90.4%; in the assay with NCI/ADR-RES ovarian, 81.6%; in the assay on T-47D breast it was 84.9%; in the assay on BT-549 breast, 97.2%. For the same compound, the growth with MDA-MB-435 melanoma was 99.3%; in the assay with SW-620 colon it was -1.36% (active); in the assay with MCF7 breast it was 24.3%; in the assay with HCT-116 colon, 2.45% (active); with HCC-2998 colon, 103%; in the assay with KM12 colon it was 22.8%.
